# Assay results published in the supplement of paper PMC12282887.
# ± gives the standard deviation of the averaged measurements.
# Test system: E. coli BW25113 marRABp lux reporter
# Test: promoter activity interaction Z-score (Lux/OD deviation from empty-vector control); higher = stronger promoter induction by the compound
# Description: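 E. coli BW25113 (wild type or ΔmarA/ΔsoxS/Δrob) carrying pTU175 luxCDABE promoter reporters was grown in LB in 384-well plates at 37°C with each of 94 compounds at 4 two-fold concentrations, in biological duplicates. Luminescence and OD600 were read every 30 min for 12 h and integrated as AUC over 8 h (0-8 h WT, 1-9 h mutants). Lux AUC was divided by OD AUC; the interaction score is the residual of a Huber robust fit of each promoter against the empty-vector control, then Z-transformed per promoter.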
Compound,"promoter activity interaction Z-score (18.9 µg/ml, genetic background: wild type)","promoter activity interaction Z-score (18.9 µg/ml, genetic background: ΔmarA)","promoter activity interaction Z-score (18.9 µg/ml, genetic background: Δrob)","promoter activity interaction Z-score (18.9 µg/ml, genetic background: ΔsoxS)","promoter activity interaction Z-score (37.8 µg/ml, genetic background: wild type)","promoter activity interaction Z-score (37.8 µg/ml, genetic background: ΔmarA)","promoter activity interaction Z-score (37.8 µg/ml, genetic background: Δrob)","promoter activity interaction Z-score (37.8 µg/ml, genetic background: ΔsoxS)","promoter activity interaction Z-score (75.6 µg/ml, genetic background: wild type)","promoter activity interaction Z-score (75.6 µg/ml, genetic background: ΔmarA)","promoter activity interaction Z-score (75.6 µg/ml, genetic background: Δrob)","promoter activity interaction Z-score (75.6 µg/ml, genetic background: ΔsoxS)","promoter activity interaction Z-score (151.1 µg/ml, genetic background: wild type)","promoter activity interaction Z-score (151.1 µg/ml, genetic background: ΔmarA)","promoter activity interaction Z-score (151.1 µg/ml, genetic background: Δrob)","promoter activity interaction Z-score (151.1 µg/ml, genetic background: ΔsoxS)","promoter activity interaction Z-score (19.1 µg/ml, genetic background: wild type)","promoter activity interaction Z-score (19.1 µg/ml, genetic background: ΔmarA)","promoter activity interaction Z-score (19.1 µg/ml, genetic background: Δrob)","promoter activity interaction Z-score (19.1 µg/ml, genetic background: ΔsoxS)","promoter activity interaction Z-score (38.3 µg/ml, genetic background: wild type)","promoter activity interaction Z-score (38.3 µg/ml, genetic background: ΔmarA)","promoter activity interaction Z-score (38.3 µg/ml, genetic background: Δrob)","promoter activity interaction Z-score (38.3 µg/ml, genetic background: ΔsoxS)","promoter activity interaction Z-score (76.6 µg/ml, genetic background: wild type)","promoter activity interaction Z-score (76.6 µg/ml, genetic background: ΔmarA)","promoter activity interaction Z-score (76.6 µg/ml, genetic background: Δrob)","promoter activity interaction Z-score (76.6 µg/ml, genetic background: ΔsoxS)","promoter activity interaction Z-score (153.1 µg/ml, genetic background: wild type)","promoter activity interaction Z-score (153.1 µg/ml, genetic background: ΔmarA)","promoter activity interaction Z-score (153.1 µg/ml, genetic background: Δrob)","promoter activity interaction Z-score (153.1 µg/ml, genetic background: ΔsoxS)"
O=c1c(O)c(-c2ccc(O)c(O)c2)oc2cc(O)cc(O)c12 [Quercetin],0.0379 ± 0.17,-0.192 ± 0.25,-0.164 ± 0.21,0.203 ± 0.51,0.341 ± 0.79,0.116 ± 0.59,0.248 ± 0.078,0.179 ± 0.43,0.82 ± 0.64,0.9 ± 0.12,-0.0348 ± 0.087,0.129 ± 0.45,1.13 ± 0.91,0.91 ± 0.61,0.867 ± 0.51,0.0221 ± 0.045,–,–,–,–,–,–,–,–,–,–,–,–,–,–,–,–
Nc1ccc(C(=O)O)c(O)c1 [4-Aminosalicylic acid],–,–,–,–,–,–,–,–,–,–,–,–,–,–,–,–,0.109 ± 0.4,0.307 ± 0.0067,0.19 ± 0.12,0.147 ± 0.18,0.0516 ± 0.015,0.172 ± 0.09,0.493 ± 0.39,0.161 ± 0.086,-0.0573 ± 0.025,-0.242 ± 0.12,0.384 ± 0.31,-0.0494 ± 0.21,0.642 ± 0.055,0.698 ± 0.021,0.956 ± 0.3,0.968 ± 0.13
